In PubChem BioAssay (Tox21):
Unmarked numbers belong to inactive results. Calls come from the whole dose curve; as a rule, active = well fitted activation curve with a large enough effect in the repeat runs; inconclusive = weak or mixed curves; inactive = flat fitted curve, though single readings scatter.

assay: Caspase-3/7 induction in CHO-K1 cells by small molecules, qHTS assay (AID 1346980); details: CHO-K1 caspase-3/7 induction, Caspase-Glo luminescence, 17 h; series mostly up to 92.4 µM; caspase-3/7 activation: at the top concentration; note: nearly all actives have a fitted effect of over 15% in size
Description: National Center for Advancing Translational Sciences [NCATS]
NIH Chemical Genomics Center [NCGC]
U.S. Environmental Protection Agency [EPA]
National Institutes of Environmental Health Sciences [NIEHS]
National Toxicology Program [NTP]
Apoptosis is a process of programmed cell death and plays a central role in the development of multicellular organisms. It is a highly regulated process and induces cell death by activating caspases, which are the members of cysteine aspartic acid-specific protease (caspase) family. Caspases involved in apoptosis are classified by their mechanism of action as initiator caspases (caspase-2, -8, -9 and -10) and executioner caspases (caspase-3, -6, and -7). Inhibition of apoptosis results in number of cancers, autoimmune diseases, inflammatory diseases and viral infection. To identify small molecule compounds that induce apoptosis, a homogeneous, luminescent Caspase-Glo 3/7 assay was used. Wild type CHO-K1 cells were used to screen Tox21 libraries for identifying caspase-3/7 activity inducers.
CHO-K1 cells were dispensed at 1,500 per well in 5uL of culture medium into white solid bottom 1536-well plates (Corning Life Sciences, Corning, NY) using a Multidrop Combi (Thermo Scientific, Waltham, MA) dispenser. The assay plates were incubated at 37 C and 5% CO2 for 5hr, and then 23nL of compounds dissolved in DMSO and positive control were transferred using a Pintool station (Wako, San Diego, CA). The assay plates were incubated at 37C and 5% CO2 for 17hr. For caspase-3/7 activity read, 4uL of Caspase-Glo 3/7 reagent (Promega Corporation, Madison, WI) was added to each well of the assay plates using Flying Reagent Dispenser (FRD, Aurora Discovery, San Diego, CA) and incubated the assay plates at room temperature for 30min. The luminescence signal was quantified using a ViewLux plate reader (Perkin Elmer, Shelton, CT).
% is set by controls: 0 for no effect and ±100 for the full control effect.

Point of comparison: `CCOC(OCC)OCC`, “caspase-3/7 activation” value -2.19%. Against it:
- CC(=O)Nc1cccc(N)c1 — higher, -0.114%
- CCC(C)C1N=C(C)C(C)S1 (stereo not given) — higher, 1.36%
- COc1ccc(/C=C/S(=O)(=O)NC(=O)c2ccc(C)cc2Cl)cc1 — higher, -0.194%
- CC(C)CC(C)(C)C — higher, 1.34%
- CCCC(=O)OCCC(C)C — higher, 1.25%
- O=C(Cl)c1ccc(F)c(Cl)c1 — higher, -1.04%
- C=C(C)C(=O)OCCCCCCCCCCOC(=O)C(=C)C — higher, 0.98%
- C=CC(O)CCCCC (stereo not given) — higher, 0.307%
- O=C(O)c1ccc2cc(O)ccc2c1 — higher, -2.13%
- Cc1c(N=C=O)cccc1N=C=O — higher, 0.264%
- Cc1nc(C)c(C)nc1C — higher, -1.58%
- Nc1ccc(F)cc1F — higher, -0.901%
- Cc1ccc(NC=O)c(C)c1 — higher, 0.191%
- CC1(C)CC(O)CC(C)(C)N1[O] — higher, 0.0291%
- [O-][n+]1ccc(Cl)cc1 — higher, 0.955%
- O=[N+]([O-])c1ccccc1CCO — higher, -0.0255%
- O=C(Cl)c1cc(Cl)cc(Cl)c1 — higher, -1.56%
- CCOc1cc(OCC)c(C(C)=O)cc1OCC — higher, 0.034%
- O=C1OC(=O)C2CC=CCC12 (stereo not given) — higher, -1.73%
- C[Si](C)(C)O[Si](C)(C)O[Si](C)(C)C — higher, -0.233%
- C=CC(=O)NC(C)(C)C — higher, -1.21%
- CCCCCCOC(=O)c1ccccc1 — higher, 0.76%
- CCCCOc1ccc(N)cc1 — higher, -0.866%
- O=C(O)c1cc(C(=O)O)cc([N+](=O)[O-])c1 — higher, -0.179%
- C(/C=C/C=C/Nc1ccccc1)=Nc1ccccc1 — higher, -0.153%
- O=C(O)c1ccc(O)c(O)c1 — higher, 0.0497%
- Nc1ccccc1Nc1ccccc1 — higher, -0.696%
- CC(C)Cc1nccs1 — higher, -0.0937%
- CCCCCC1CCC(=O)O1 (stereo not given) — higher, 0.318%
- Cc1cc(C)n(CO)n1 — higher, 0.328%
- COC(=O)C(C)(C)C — higher, 1.7%

In the case of `COC=O`, the caspase-3/7 activation was -0.739% [at 8.39 µM].

Point of comparison: `CCC(C(=O)O)c1ccc(N2Cc3ccccc3C2=O)cc1` (stereo not given), “caspase-3/7 activation” value -5.95% [at 42.5 µM]. Against it:
- CC(C(=O)O)c1ccc2c(c1)Cc1cccnc1O2 (stereo not given) — higher, 0.038% [at 42.5 µM]
- COc1cc(C)c(Cc2cnc(N)nc2N)cc1OC — higher, 0.151% [at 42.5 µM]
- CC(COc1ccccc1)NC(C)C(O)c1ccc(O)cc1 (stereo not given) — higher, -0.484% [at 42.5 µM]
- O=C(OC1C[C@H]2CC[C@@H](C1)[N+]21CCCC1)C(O)(c1ccccc1)c1ccccc1 (stereo not given in full) — higher, 0.181% [at 42.5 µM]
- O=C(O)CCc1nc2ccccc2[nH]1 — higher, -0.775% [at 42.5 µM]
- C/C(=C(\CCO)SS/C(CCO)=C(\C)N(C=O)Cc1cnc(C)nc1N)N(C=O)Cc1cnc(C)nc1N — higher, 0.0875% [at 42.5 µM]
